An excerpt weighted towards active compounds, which were near 2.8% of everything screened.
Pol eta inh-1 – blocks human DNA polymerase eta activity; Q9Y253; 390,000 compounds, 1.2% hits; Potency, µM (top dose mostly 114 µM), without a hit: top-dose activity change, negative = inhibition, most hits filed as inhibitors; recombinant Pol eta, fluorescent DNA replication assay; further: potency means the concentration at half of the fitted maximal effect; on the % scale 0 is the no-effect control and ±100 the full control effect
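Pol eta at 10 nM preincubated with compounds 15 min at room temperature; reaction started with fluorescent substrate (50 nM final) and read kinetically at 0 and 10 min.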
POLI inh – DNA polymerase iota (human) inhibition; Q9UNA4; Pol iota fluorescent replication assay, 10 min; Potency, µM (top dose mostly 115 µM), for the others: at the highest dose activity, negative = inhibition, actives largely listed as inhibitors; 390,000 compounds, 1% hits; AID 588590; further: potency means the concentration at half of the fitted maximal effect
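Pol iota at 10 nM preincubated 15 min with compounds at room temperature; reaction started with fluorescent substrate, 50 nM final. Fluorescence read kinetically at 0 and 10 min; buffer-only wells as negative control.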
Pol beta inh – blocks human DNA polymerase beta activity; P06746; Pol beta primer extension/strand displacement, fluorescence kinetic; Potency, µM (series often up to 114 µM), for inactives: at the top dose activity change, negative = inhibition, usual class: inhibitors; 340,000 compounds, 1.3% hits; further: potency means the concentration at half of the fitted maximal effect; on the % scale 0 is the no-effect control and ±100 the full control effect
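Preincubation: enzyme (10 nM) with compound, 15 min, RT. Reaction: substrate added to 50 nM final. Reads: 0 and 10 min. Analysis: normalized, Hill fit.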
PI4K2A inh – blocks human PI4K2A kinase activity; purified PI4K2A, ADP-Glo luminescence, 1 h; hits give low values; Q9BTU6; activity change, negative = inhibition, % at 76.9 µM; 420,000 compounds, 0.13% hits; in the data active means activity change below about -50%; inconclusive means mostly about -30% to -49%;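 further: -100% = wells without enzyme as full effect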
Target sequence (Q9BTU6 whole entry, looked up): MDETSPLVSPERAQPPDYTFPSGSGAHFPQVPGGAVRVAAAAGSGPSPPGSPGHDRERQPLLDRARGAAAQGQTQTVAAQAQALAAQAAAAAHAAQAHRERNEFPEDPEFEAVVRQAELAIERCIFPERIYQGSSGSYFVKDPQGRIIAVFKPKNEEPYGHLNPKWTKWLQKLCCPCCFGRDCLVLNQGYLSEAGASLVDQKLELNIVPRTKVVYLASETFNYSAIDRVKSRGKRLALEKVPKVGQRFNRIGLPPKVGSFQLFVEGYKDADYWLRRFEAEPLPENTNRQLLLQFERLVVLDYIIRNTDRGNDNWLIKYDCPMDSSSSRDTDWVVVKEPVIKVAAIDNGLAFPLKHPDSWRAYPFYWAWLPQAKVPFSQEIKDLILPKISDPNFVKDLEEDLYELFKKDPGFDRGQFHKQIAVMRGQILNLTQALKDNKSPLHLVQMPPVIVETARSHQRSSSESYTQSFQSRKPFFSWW
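Compounds are screened against recombinant PI4K2A using PI as substrate and ATP, the latter dispensed at 300 microM. Reactions run one hour at ambient temperature before ADP-Glo detection; full inhibition defined by wells lacking enzyme.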
Pol kappa inh-1 – DNA polymerase kappa (human) inhibition; Q9UBT6; purified Pol kappa, fluorescent DNA synthesis assay, 10 min; Potency, µM (doses to about 107 µM), for the others: at the highest dose activity, negative = inhibition, hits mostly inhibitors; 400,000 compounds, 0.53% hits; further: potency means the concentration at half of the fitted maximal effect; on the % scale 0 is the no-effect control and ±100 the full control effect
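Activity was followed as the change in fluorescence between reads at 0 and 10 min after starting the reaction with 50 nM substrate. Beforehand, 10 nM polymerase had been preincubated with compound for 15 min at room temperature.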
PI5P4K alpha inh – PI5P4K alpha (human) kinase inhibition | max response, % | 330,000 compounds, 1.2% hits | AID 652105 | PI5P4Kalpha enzyme, ADP-Glo luminescence, 60 min; hits give low values | P48426; active means max response of -50% or lower; inconclusive means between -30% and -50%; inactive means -30% or higher; further: value at the top dose of about 77 µM; on the % scale 0 is the no-effect control and ±100 the full control effect
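PI5P4Kalpha ADP-Glo assay; 5 microM ATP final; 60 min RT reaction; HEPES pH 7.4/EGTA/CHAPS, 5% DMSO; controls lacking substrate or enzyme; luminescent end-point.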
TbPGK inh – TbPGK inhibition, hit validation; 500 compounds, 79% hits; Potency, µM (series often up to 57.5 µM), for the others: top-dose activity change, negative = inhibition, most hits filed as inhibitors; shares compounds with Pol kappa inh-1; TbPGK coupled GAPDH assay, Kinase-Glo luminescence; further: potency means the concentration at half of the fitted maximal effect; on the % scale 0 is the no-effect control and ±100 the full control effect; nearly all actives have a fitted effect of over 65% in size
Pol iota confirm – Confirm cherry-picked inhibitors of human polymerase iota. Pol iota primer extension, TAMRA/BHQ fluorescence. AID 720496. 1,500 compounds, 77% hits. Potency, µM, hits mostly inhibitors. shares compounds with Pol kappa inh-1; further: potency means the concentration at half of the fitted maximal effect
Pol kappa inh-2 – confirmation of human DNA polymerase kappa inhibitors; shares compounds with Pol eta inh-1; purified Pol-kappa, fluorescent strand-displacement substrate; Potency, µM, hits mostly inhibitors; 920 compounds, 76% hits; further: potency means the concentration at half of the fitted maximal effect
Pol eta inh-2 – Pol eta (human) inhibition, cherry-pick confirmation; shares compounds with Pol eta inh-1; Pol eta primer extension, TAMRA/BHQ fluorescence, 10 min; Potency, µM, most hits filed as inhibitors; 2,600 compounds, 64% hits; AID 720502; further: potency means the concentration at half of the fitted maximal effect
ADP-Glo counter – interferes with ADP-Glo detection without enzyme present. AID 743285. ADP-Glo detection counter-screen, luciferase luminescence, no enzyme. shares compounds with PI5P4K alpha inh. Potency, µM (top dose mostly 76.9 µM), for inactives: at the highest dose activity change, negative = inhibition, most hits filed as inhibitors. 1,100 tested, under 10 active
* hit, by the source's call; ? = inconclusive; nt = no result given; [ ] = dose if it differs, or a comment. Unless noted, the call rests on the fitted dose curve; in most records, active means well fitted curve in the direction sought with a large enough effect; inconclusive means small, poorly fitted or top-dose-only effect, or another doubt; inactive means no such curve, though single readings can be large; an effect the other way counts as inactive or inconclusive.

SMILES	Pol eta inh-1	POLI inh	Pol beta inh	PI4K2A inh	Pol kappa inh-1	PI5P4K alpha inh	Pol iota confirm	Pol eta inh-2	ADP-Glo counter	others
CCOc1ccc(Cl)cc1S(=O)(=O)n1cnc2ccccc21	-8%	11%	-13%	-10	-5%	1	nt	nt	-7%
CCn1c(COc2ccc(Cl)cc2Cl)nc2ccccc21	-14%	25%	18%	0	-11%	nt	nt	nt	nt
COc1ccc(N2Cc3cccc(C(=O)N4CCN(C(=O)c5ccco5)CC4)c3C2=O)cc1	5.6µM*	?	10µM*	-19	?	-84*	38*	60*	-5%	Pol kappa inh-2=42*
O=C1OCCC1Sc1nc2ccccc2c(=O)n1-c1ccc(F)cc1 (stereo not drawn)	9%	87%	-23%	4	-7%	-12	nt	nt	nt
Cc1oc(-c2ccc(Cl)cc2)cc1-c1nn2c(-c3ccoc3C)nnc2s1	4.5µM*	?	3.5µM*	-12	?	-65*	?	76*	0%
COc1ccc(S(=O)(=O)N2CCN(C(=O)c3cc4c(s3)CCC4)CC2)cc1	2.2µM*	2.8µM*	nt	?	28µM*	-82*	3*	7.6*	5%	Pol kappa inh-2=3*
COc1cccc(NC(=O)CN(C)C(=O)c2cc(-c3ccco3)nc3ccccc23)c1	?	35µM*	nt	-6	?	-60*	38*	30*	-9%
O=C(N/N=C/C=C/c1ccco1)c1cnccn1	?	?	-14%	-9	-24%	-2	nt	nt	nt
CCOC(=O)[C@@]12CN(C(=O)OC(C)(C)C)CC=C1N(Cc1ccc(OC)cc1)C(=O)[C@H]2CC(=O)NCc1ccc(C)o1	nt	nt	nt	-2	nt	nt	nt	nt	nt
CC1CCCCC1NC(=O)COC(=O)c1c2c(nc3ccccc13)/C(=C\c1ccco1)CC2 (stereo not drawn)	10µM*	3.2µM*	nt	-67*	22µM*	-74*	60*	34*	-3%	Pol kappa inh-2=21*
FC(F)(F)C1=Nc2cccc3cccc(c23)N1	2.2µM*	1.6µM*	nt	-64*	6.3µM*	-82*	17*	21*	-5%	Pol kappa inh-2=7.5*
COC(=O)c1c(C)nc(C)c(C(=O)OC)c1-c1ccc(OC)cc1	3%	14%	20%	0	-5%	9	nt	nt	nt
Cc1cc(=O)oc2c(N)nccc12	nt	nt	nt	-16	nt	-7	nt	nt	nt
Cc1ccccc1NC(=O)Cc1nc(COC(=O)CSc2ccc(F)cc2)cs1	?	nt	nt	3	nt	-13	nt	nt	nt
CNC(=O)[C@@H](NC(=O)[C@H](CC(C)C)[C@H](O)C(=O)NO)C(C)(C)C	nt	nt	nt	0	nt	nt	nt	nt	nt
Cc1cc(/C=C(\C#N)C(=O)NCc2ccco2)c(C)n1-c1ccc(C(=O)O)cc1	20µM*	40µM*	?	0	?	-5	67*	27*	nt
COc1ccc(Cn2c(C)nc3c(c2=O)c2nc4ccccc4nc2n3Cc2ccco2)cc1	8.9µM*	3.2µM*	nt	-1	35µM*	-59*	13*	30*	1%
Cc1ccc(NC(=O)CN(C)C(=O)c2cc(-c3ccco3)nc3ccccc23)cc1	20µM*	18µM*	nt	-28	50µM*	-95*	42*	60*	-8%
c1ccc(-c2cc3nc(NCc4cccs4)nc(NCc4ccc5occc5c4)c3s2)cc1	nt	nt	nt	-4	nt	nt	nt	nt	-7%
Cc1nn(-c2nc3ccccc3[nH]2)c(=O)c2ccccc12	-9%	29%	1%	-81*	-1%	-60*	nt	nt	?	TbPGK inh=2.9µM*
Cc1cccc(NC(=O)CNC(=O)c2cccc(-n3cccc3)c2)c1C	3.2µM*	7.9µM*	nt	-15	32µM*	-80*	9.5*	9.5*	-10%
CCCN1CNc2c(c(=O)[nH]c(=S)n2CCc2cc(Cl)ccc2Cl)C1	nt	-14%	nt	nt	0%	nt	nt	nt	nt
COc1ccc2c([N+](=O)[O-])c(Cl)[nH]c2c1	20µM*	11µM*	-20%	-17	50µM*	-57*	38*	27*	0%
N#Cc1c(SCC(=O)Nc2nncs2)sc2c(O)cc(=O)[nH]c12	7.1µM*	2µM*	4µM*	23	8.9µM*	-76*	19*	19*	1%
Cn1nnnc1Sc1ncnc2scc(-c3ccc(C(F)(F)F)cc3)c12	-16%	14%	nt	7	-5%	nt	nt	nt	nt
SMILES	Pol eta inh-1	POLI inh	Pol beta inh	PI4K2A inh	Pol kappa inh-1	PI5P4K alpha inh	Pol iota confirm	Pol eta inh-2	ADP-Glo counter	others
O=C(NCc1ccco1)c1cc2ccc(O)cc2oc1=O	6.3µM*	?	16µM*	-76*	79µM*	-81*	nt	76*	?	TbPGK inh=16µM*
Cc1cccc(C)c1NC(=O)CN(C)C(=O)c1ccc(N2C(=O)CCC2=O)cc1	-15%	12%	nt	-2	0%	12	nt	nt	nt
Cc1ccc(NC(=O)CN(C)C(=O)c2cccc(-n3cccc3)c2)cc1	2.5µM*	8.9µM*	nt	-16	18µM*	-101*	15*	17*	-1%
N[C@@H](Cc1ccc(O)cc1)C(=O)NO	nt	34%	nt	nt	11%	nt	nt	nt	nt
COc1ccc(CCNC(=O)c2cc(-c3ccco3)nc3ccccc23)cc1	8.9µM*	22µM*	nt	-7	79µM*	-61*	34*	67*	-1%
O=C1NN=C2CCCCCC12 (stereo not drawn)	-11%	nt	nt	-10	nt	-6	nt	nt	-1%

Screening data deposited in PubChem BioAssay by National Center for Advancing Translational Sciences (NCATS).
